“And” between values parts separate entries of the source, which are not always exact repeats. Identical values can stand only once. Counter-ions that a name gives are not always drawn.
What was measured:
Experiment in all cases: cell viability relative to vehicle control; higher = less cytotoxic
Details in all cases: 10 µM
K562 = test system: K562
In short: (§1)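 Each screen used CRISPR-edited mutant and wild-type clones from four leukaemia lines. Compounds were acoustically dispensed at a single 10 µM dose, and CellTiter-Glo luminescence was read after 48 h with the supernatant first removed. Viability was analysed in Genedata Screener and given as percent of the on-plate vehicle control.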

MARIMO = test system: MARIMO
In short: as §1

MOLM14 = test system: MOLM14
In short: as §1

OCI-AML2 = test system: OCI-AML2
In short: as §1

Compound | cell viability (K562; SRSF2 genotype: SRSF2 P95H/wt) | cell viability (K562; SRSF2 genotype: SRSF2 wt/wt) | cell viability (MARIMO; SRSF2 genotype: SRSF2 P95H/wt) | cell viability (MARIMO; SRSF2 genotype: SRSF2 wt/wt) | cell viability (MOLM14; SRSF2 genotype: SRSF2 P95H/wt) | cell viability (MOLM14; SRSF2 genotype: SRSF2 wt/wt) | cell viability (OCI-AML2; SRSF2 genotype: P95H/wt) | cell viability (OCI-AML2; SRSF2 genotype: wt/wt)
CC(C)Cc1ccc([C@@H](C)C(=O)NS(C)(=O)=O)cc1 [Reparixin (Repertaxin)] | 102% and 97.5% | 98.4% | 97.6% | 99.2% | 95.7% | 98.4% | 93.3% | 105%
O=C(Cn1ccnc1[N+](=O)[O-])NCc1ccccc1 [Benznidazole] | 96.1% and 92.1% | 95.9% | 96.6% | 92.8% | 97.1% | 99.4% | 103% | 100%
COCCOc1ccc2c(c1)ncn2-c1ccc2cccc(N3CCC(N)CC3)c2n1 | 72.2% and 70.2% | 63.5% | 2.19% | 1.07% | 0.96% | -0.03% | 0.57% | 3.99%
CO[C@H]1CC[C@H](N2C(=O)CNc3ncc(-c4ccc(C(C)(C)O)nc4)nc32)CC1 | 27.9% and 28% | 29.7% | 36.3% | 32.3% | 28.1% | 24.1% | 26% | 29.6%
Cc1ccc(-c2n[nH]c3c2C(c2cccc(O)c2)N(c2ccc(C(=O)O)cc2)C3=O)cc1 (stereo not drawn) | 104% and 100% | 105% | 101% | 106% | 100% | 107% | 104% | 106%
C[C@@H]1CC(=O)c2c(ccc3c2C(=O)c2cccc(O)c2C3=O)C1 | 77.9% and 93.8% | 94.6% | 67.6% | 57.6% | 53.9% | 68.5% | 43.4% | 43.6%
CCOC(=O)Nc1ccc(NCc2ccc(F)cc2)nc1N [Flupirtine maleate] | 101% and 104% | 104% | 91.5% | 105% | 101% | 103% | 100% | 110%
N#Cc1c(Oc2ccc(F)c(NC(=O)Cc3cccc(C(F)(F)F)c3)c2)ccc2nc(NC(=O)C3CC3)sc12 | 12.9% and 18.9% | 19% | 40.9% | 36.8% | 36.6% | 25.9% | 31.6% | 36.8%
CC(=O)O[C@H]1C(=O)[C@@]2(C)[C@H]([C@H](OC(=O)c3ccccc3)[C@]3(O)C[C@H](OC(=O)[C@H](O)[C@@H](NC(=O)c4ccccc4)c4ccccc4)C(C)=C1C3(C)C)[C@]1(OC(C)=O)CO[C@@H]1C[C@@H]2O [7-Epitaxol] | 19.6% and 30.7% | 26.1% | 7.11% | 4.44% | 8% | 2.61% | 6.19% | 12.1%
OC[C@H]1O[C@@H](n2cnc3c(O)nc(O)nc32)[C@H](O)[C@@H]1O [Xanthosine] | 101% and 100% | 96% | 99.9% | 101% | 99.6% | 98.5% | 93.2% | 99.7%
C[C@H]1[C@H](C)CC[C@]2(C(=O)O)CC[C@]3(C)C(=CC[C@@H]4[C@@]5(C)CCC(=O)C(C)(C)[C@@H]5CC[C@]43C)[C@H]12 [Ursonic acid] | 37.2% and 50.8% | 55.8% | 27.6% | 19% | 28.4% | 19.4% | 24.6% | 16.9%
Nc1ccccc1NC(=O)c1ccc(CNC(=O)OCc2cccnc2)cc1 [Entinostat (MS-275, SNDX-275)] | 9.53% and 33.8% | 26.6% | 22.1% | 25.4% | 1.22% | 1.1% | 0.59% | 4.33%
O=C(O)c1ccc(Br)c(O)c1 [4-Bromo-3-hydroxybenzoic acid] | 105% and 104% | 104% | 100% | 110% | 100% | 107% | 99.3% | 108%
CN(C)CC[C@H](CSc1ccccc1)Nc1ccc(S(=O)(=O)NC(=O)c2ccc(N3CCN(Cc4ccccc4-c4ccc(Cl)cc4)CC3)cc2)cc1[N+](=O)[O-] | 49.5% and 28.1% | 72.7% | 0.46% | 1.66% | 0.15% | 2% | 0.19% | 3.31%
O=c1ccc2cc(O)ccc2o1 [6-Hydroxycoumarin] | 99.5% and 104% | 102% | 99% | 90.9% | 104% | 101% | 97.9% | 99%
CCOC(=O)CC(=O)N1CCSC1COc1ccccc1OC (stereo not drawn) [Moguisteine] | 99.2% and 102% | 97.3% | 98.3% | 108% | 100% | 105% | 105% | 92%
O=C(NC[C@H](O)CN1CCc2ccccc2C1)c1cc(NC2COC2)ncn1 | 95.9% and 92.8% | 95.6% | 87.6% | 98.1% | 88.8% | 92.6% | 76.3% | 77.1%
CCS(=O)(=O)c1cccc(-c2cc(C(=O)NC3CCN(C)CC3)c(C)c3[nH]c4ncc(C)cc4c23)c1 | 29% and 32.2% | 21.9% | 11.9% | 7.33% | 2.91% | 2.2% | 4.55% | 11.1%
NC(=O)N1c2ccccc2C=Cc2ccccc21 [Carbamazepine (Carbatrol)] | 95.3% and 86.7% | 90.3% | 81.3% | 97.6% | 88.3% | 87.9% | 92% | 104%
NC(=O)[C@@H]1CC[C@@H]2CN1C(=O)N2OS(=O)(=O)O [Avibactam sodium] | 102% and 116% | 112% | 110% | 106% | 108% | 111% | 102% | 101%
O=C(C=CC=Cc1ccccc1)CCc1ccccc1 [Alnustone] | 105% and 100% | 91.8% | 92% | 87.5% | 88.1% | 87.4% | 76.6% | 95.6%

Compound | cell viability (K562; SRSF2 genotype: SRSF2 P95H/wt) | cell viability (K562; SRSF2 genotype: SRSF2 wt/wt) | cell viability (MARIMO; SRSF2 genotype: SRSF2 P95H/wt) | cell viability (MARIMO; SRSF2 genotype: SRSF2 wt/wt) | cell viability (MOLM14; SRSF2 genotype: SRSF2 P95H/wt) | cell viability (MOLM14; SRSF2 genotype: SRSF2 wt/wt) | cell viability (OCI-AML2; SRSF2 genotype: P95H/wt) | cell viability (OCI-AML2; SRSF2 genotype: wt/wt)
OC[C@H]1O[C@H](OC[C@H]2O[C@H](OC[C@H]3O[C@H](O[C@]4(CO)O[C@H](CO)[C@@H](O)[C@@H]4O)[C@H](O)[C@@H](O)[C@@H]3O)[C@H](O)[C@@H](O)[C@H]2O)[C@H](O)[C@@H](O)[C@H]1O [Stachyose] | 106% and 100% | 99.7% | 102% | 109% | 97.3% | 105% | 94.5% | 93.5%
CC(NC(=O)Cc1cc(F)cc(F)c1)C(=O)NC(C(=O)OC(C)(C)C)c1ccccc1 (stereo not drawn) | 98.8% and 103% | 106% | 83.2% | 95.7% | 96.8% | 103% | 90% | 102%
c1cncc(-c2cn[nH]n2)c1 | 78.5% and 56.7% | 64.2% | 88.4% | 96.6% | 88.6% | 99.2% | 31.8% | 34.6%
CNC(=C[N+](=O)[O-])NCCSCc1csc(CN(C)C)n1 [Nizatidine] | 106% and 107% | 102% | 101% | 107% | 103% | 101% | 92.9% | 108%
C=C(C)[C@@H]1CC[C@]2(C(=O)O)CC[C@]3(C)[C@H](CC[C@@H]4[C@@]5(C)CC[C@H](O[C@@H]6OC[C@H](O)[C@H](O)[C@H]6O[C@@H]6O[C@@H](C)[C@H](O)[C@@H](O)[C@H]6O)[C@@](C)(CO)[C@@H]5CC[C@]43C)[C@@H]12 [Pulchinenoside A] | 97.5% and 96.7% | 92% | 93.9% | 106% | 102% | 96.6% | 94.6% | 105%
Cc1cc(O)c(C(=O)N[C@@H](C(=O)N[C@@H]2C(=O)N3C(C(=O)O)=C(CSc4nnnn4C)CS[C@H]23)c2ccc(O)cc2)cn1 [Cefpiramide sodium] | 111% and 107% | 104% | 109% | 115% | 107% | 110% | 99.7% | 99.8%
COC1CCN(C(=O)c2cc(Cc3n[nH]c(=O)c4ccccc34)ccc2F)CC1 | 78.6% and 83.8% | 86% | 81.5% | 97.1% | 57.9% | 34.7% | 51.2% | 62.1%
O=C(O)c1c[nH]c2ccccc12 [Indole-3-carboxylic acid] | 103% and 92% | 100% | 97.8% | 110% | 94.3% | 101% | 92.3% | 114%
CCCCC(CC)COC(=O)C=Cc1ccc(OC)cc1 (stereo not drawn) [Octinoxate] | 106% and 102% | 103% | 96.9% | 109% | 99.5% | 108% | 90.2% | 93.4%
CCOC(=O)C1=C(N)Oc2ccc(Cl)cc2C1C(C#N)C(=O)OCC (stereo not drawn) | 85.4% and 84.9% | 65.4% | 56.6% | 55.8% | 64.2% | 93.2% | 63.7% | 64.2%
CN(C)Cc1ccc(S(=O)(=O)n2ccc(/C=C/C(=O)NO)c2)cc1 [Resminostat (RAS2410)] | 1.83% and 16.1% | 11.8% | 2.94% | 2.37% | 0.76% | 0.51% | 0.72% | 1.22%
CNc1nc(-c2ccc3c(N)n[nH]c3c2)cc(N2C[C@@H](C(=O)NC3CCCCC3)CC[C@H]2C)n1 | 78.3% and 74.9% | 73.5% | 72.1% | 72.8% | 42.3% | 39.5% | 47.6% | 40.7%
Cc1[nH]c(/C=C2\C(=O)Nc3ccccc32)c(C)c1CCC(=O)O [Orantinib (TSU-68, SU6668)] | 98.7% and 95.2% | 95.5% | 96.3% | 103% | 82% | 89.2% | 75.2% | 84.2%
COc1ccc(Cl)cc1C(=O)NCCc1ccc(S(=O)(=O)NC(=O)NC2CCCCC2)cc1 [Glyburide (Glibenclamide)] | 107% and 98.6% | 110% | 106% | 120% | 108% | 103% | 98.8% | 104%
Cc1cc(-c2ccc(/N=N/c3ccc4c(S(=O)(=O)O)cc(S(=O)(=O)O)c(N)c4c3O)c(C)c2)ccc1/N=N/c1ccc2c(S(=O)(=O)O)cc(S(=O)(=O)O)c(N)c2c1O [Evans Blue] | 66.2% and 64.2% | 62.8% | 63.8% | 72.2% | 67.4% | 64.7% | 66.2% | 67.6%
S=C=Nc1cccc(NC(=S)NCCCCNC(=S)Nc2cccc(N=C=S)c2)c1 | 98.3% and 104% | 98.8% | 106% | 105% | 102% | 106% | 109% | 106%
NC(=O)c1cccc2cn(-c3ccc([C@@H]4CCCNC4)cc3)nc12 [MK-4827(Niraparib) tosylate] | 103% and 99.2% | 87.5% | 48.4% | 64.4% | 21.4% | 7.47% | 41.8% | 47.3%
CC(C)=CCC[C@@](C)(O)[C@H]1CC[C@@]2(C)[C@@H]1[C@H](O)C[C@@H]1[C@@]3(C)CC[C@H](O)C(C)(C)C3CC[C@]12C (stereo partly drawn) [(20R)-Protopanaxdiol] | 109% and 101% | 96% | 103% | 105% | 106% | 102% | 103% | 101%
C[C@@H](c1ncncc1F)[C@](O)(Cn1cncn1)c1ccc(F)cc1F [Voriconazole] | 102% and 99.5% | 99% | 107% | 106% | 99.5% | 101% | 104% | 108%
COc1ccc(/C=C/C(=O)c2c(O)cc(OC)cc2OC)cc1 [Flavokawain A] | 95.5% and 92.8% | 92.7% | 78.9% | 82.6% | 72.6% | 103% | 71.2% | 74.3%

Reference: the supplement of paper PMC10981050
